# According to ChEMBL document CHEMBL1961873, “Compounds: GSK PKIS; Assays: Nanosyn kinase panel” (2012):
# Assays:
# [1] = target: Sphingosine kinase 1 (Homo sapiens) (UniProt Q9NYA1); conditions: at 1 µM;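 note: mean SPHK1 inhibition value reported from the GSK PKIS kinase panel screen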
# [2] = target: T1, Sphingosine kinase 2 (Homo sapiens) (UniProt Q9NRA0); conditions: at 0.1 µM
# T1 sequence (whole entry): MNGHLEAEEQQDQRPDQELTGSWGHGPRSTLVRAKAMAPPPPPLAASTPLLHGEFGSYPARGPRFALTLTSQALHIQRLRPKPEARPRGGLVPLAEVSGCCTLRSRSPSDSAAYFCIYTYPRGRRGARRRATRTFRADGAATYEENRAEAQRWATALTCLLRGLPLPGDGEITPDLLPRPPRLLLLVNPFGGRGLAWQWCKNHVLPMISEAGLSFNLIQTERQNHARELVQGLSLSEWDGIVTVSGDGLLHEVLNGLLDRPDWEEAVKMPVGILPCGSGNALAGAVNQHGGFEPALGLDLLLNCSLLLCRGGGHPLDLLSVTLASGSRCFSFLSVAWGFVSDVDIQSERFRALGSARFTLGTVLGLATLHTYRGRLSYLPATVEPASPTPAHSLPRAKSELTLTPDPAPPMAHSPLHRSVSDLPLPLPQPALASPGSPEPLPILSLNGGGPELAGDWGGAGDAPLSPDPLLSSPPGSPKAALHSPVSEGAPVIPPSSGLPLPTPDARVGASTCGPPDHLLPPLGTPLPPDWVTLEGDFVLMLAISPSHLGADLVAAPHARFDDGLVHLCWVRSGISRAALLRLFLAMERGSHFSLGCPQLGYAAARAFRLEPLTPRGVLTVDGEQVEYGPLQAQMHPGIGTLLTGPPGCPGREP
# [3] = target: T1, Sphingosine kinase 2 (Homo sapiens); conditions: at 1 µM
# [4] = target: Casein kinase II subunit alpha (Homo sapiens) (UniProt P68400); conditions: at 0.1 µM
# [5] = target: Casein kinase II subunit alpha (Homo sapiens) (UniProt P68400); conditions: at 1 µM
# [6] = target: T2, Inhibitor of nuclear factor kappa-B kinase subunit alpha (Homo sapiens) (UniProt O15111); conditions: at 0.1 µM
# T2 sequence (whole entry): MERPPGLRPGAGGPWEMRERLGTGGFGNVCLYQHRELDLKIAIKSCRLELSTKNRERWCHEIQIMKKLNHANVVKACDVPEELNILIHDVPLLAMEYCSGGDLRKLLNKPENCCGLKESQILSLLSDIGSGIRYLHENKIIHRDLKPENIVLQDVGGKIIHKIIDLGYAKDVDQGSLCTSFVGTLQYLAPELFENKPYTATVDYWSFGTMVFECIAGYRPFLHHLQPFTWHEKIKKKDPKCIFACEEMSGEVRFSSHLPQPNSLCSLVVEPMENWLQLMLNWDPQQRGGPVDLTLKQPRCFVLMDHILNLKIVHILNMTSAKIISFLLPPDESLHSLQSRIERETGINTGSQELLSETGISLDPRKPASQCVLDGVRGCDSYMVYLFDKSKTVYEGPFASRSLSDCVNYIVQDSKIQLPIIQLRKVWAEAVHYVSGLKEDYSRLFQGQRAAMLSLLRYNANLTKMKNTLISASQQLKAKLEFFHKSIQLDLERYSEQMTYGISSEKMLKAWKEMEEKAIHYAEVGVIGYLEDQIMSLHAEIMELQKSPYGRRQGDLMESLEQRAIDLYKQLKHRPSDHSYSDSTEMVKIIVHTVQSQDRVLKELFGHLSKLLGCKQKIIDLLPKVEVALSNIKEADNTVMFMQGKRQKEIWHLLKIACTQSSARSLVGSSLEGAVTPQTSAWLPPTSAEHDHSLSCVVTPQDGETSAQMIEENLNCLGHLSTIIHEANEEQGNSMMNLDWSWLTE
# [7] = target: T2, Inhibitor of nuclear factor kappa-B kinase subunit alpha (Homo sapiens); conditions: at 1 µM
# [8] = target: T3, Inhibitor of nuclear factor kappa-B kinase subunit beta (Homo sapiens) (UniProt O14920); conditions: at 0.1 µM
# T3 sequence (whole entry): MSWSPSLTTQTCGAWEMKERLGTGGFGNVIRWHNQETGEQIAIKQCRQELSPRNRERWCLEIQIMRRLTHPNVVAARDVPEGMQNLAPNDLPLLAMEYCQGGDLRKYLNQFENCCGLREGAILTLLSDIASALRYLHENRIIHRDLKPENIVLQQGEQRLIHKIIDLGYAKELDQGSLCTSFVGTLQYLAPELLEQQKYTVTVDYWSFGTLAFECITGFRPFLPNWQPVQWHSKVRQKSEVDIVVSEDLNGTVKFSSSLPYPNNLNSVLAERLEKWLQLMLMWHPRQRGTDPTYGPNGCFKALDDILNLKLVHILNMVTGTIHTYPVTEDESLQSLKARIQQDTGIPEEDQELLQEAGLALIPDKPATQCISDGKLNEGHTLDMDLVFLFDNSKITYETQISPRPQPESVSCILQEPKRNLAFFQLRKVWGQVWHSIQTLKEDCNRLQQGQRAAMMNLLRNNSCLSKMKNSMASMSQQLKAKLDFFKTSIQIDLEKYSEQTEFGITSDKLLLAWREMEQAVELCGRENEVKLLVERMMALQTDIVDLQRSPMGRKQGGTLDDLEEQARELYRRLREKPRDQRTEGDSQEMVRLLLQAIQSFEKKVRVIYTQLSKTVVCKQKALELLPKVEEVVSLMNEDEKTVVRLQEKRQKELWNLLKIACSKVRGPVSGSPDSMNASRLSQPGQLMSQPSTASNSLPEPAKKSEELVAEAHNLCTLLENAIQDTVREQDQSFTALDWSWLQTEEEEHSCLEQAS
# [9] = target: T3, Inhibitor of nuclear factor kappa-B kinase subunit beta (Homo sapiens); conditions: at 1 µM
# [10] = target: T4, Inhibitor of nuclear factor kappa-B kinase subunit epsilon (Homo sapiens) (UniProt Q14164); conditions: at 0.1 µM
# T4 sequence (whole entry): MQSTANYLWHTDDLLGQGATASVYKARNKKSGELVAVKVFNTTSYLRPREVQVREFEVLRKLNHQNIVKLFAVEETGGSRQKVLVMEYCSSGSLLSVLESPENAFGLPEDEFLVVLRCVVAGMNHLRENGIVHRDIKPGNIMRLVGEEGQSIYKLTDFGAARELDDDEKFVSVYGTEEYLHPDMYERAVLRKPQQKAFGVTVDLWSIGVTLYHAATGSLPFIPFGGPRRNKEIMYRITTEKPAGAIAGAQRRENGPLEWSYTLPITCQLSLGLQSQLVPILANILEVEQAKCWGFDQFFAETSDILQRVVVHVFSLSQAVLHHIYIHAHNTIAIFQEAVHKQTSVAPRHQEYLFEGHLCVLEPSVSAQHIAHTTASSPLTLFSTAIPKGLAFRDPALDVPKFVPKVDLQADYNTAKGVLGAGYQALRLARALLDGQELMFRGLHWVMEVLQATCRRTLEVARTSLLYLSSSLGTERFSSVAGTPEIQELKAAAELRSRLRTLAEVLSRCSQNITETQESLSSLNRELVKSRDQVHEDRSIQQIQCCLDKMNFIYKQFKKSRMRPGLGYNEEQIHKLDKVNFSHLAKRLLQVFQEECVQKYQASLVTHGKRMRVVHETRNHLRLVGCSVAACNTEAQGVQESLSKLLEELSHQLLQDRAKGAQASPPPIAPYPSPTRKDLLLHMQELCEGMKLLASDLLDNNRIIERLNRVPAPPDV
# [11] = target: T4, Inhibitor of nuclear factor kappa-B kinase subunit epsilon (Homo sapiens); conditions: at 1 µM
# [12] = target: T5, Serine/threonine-protein kinase Nek1 (Homo sapiens) (UniProt Q96PY6); conditions: at 0.1 µM
# T5 sequence (whole entry): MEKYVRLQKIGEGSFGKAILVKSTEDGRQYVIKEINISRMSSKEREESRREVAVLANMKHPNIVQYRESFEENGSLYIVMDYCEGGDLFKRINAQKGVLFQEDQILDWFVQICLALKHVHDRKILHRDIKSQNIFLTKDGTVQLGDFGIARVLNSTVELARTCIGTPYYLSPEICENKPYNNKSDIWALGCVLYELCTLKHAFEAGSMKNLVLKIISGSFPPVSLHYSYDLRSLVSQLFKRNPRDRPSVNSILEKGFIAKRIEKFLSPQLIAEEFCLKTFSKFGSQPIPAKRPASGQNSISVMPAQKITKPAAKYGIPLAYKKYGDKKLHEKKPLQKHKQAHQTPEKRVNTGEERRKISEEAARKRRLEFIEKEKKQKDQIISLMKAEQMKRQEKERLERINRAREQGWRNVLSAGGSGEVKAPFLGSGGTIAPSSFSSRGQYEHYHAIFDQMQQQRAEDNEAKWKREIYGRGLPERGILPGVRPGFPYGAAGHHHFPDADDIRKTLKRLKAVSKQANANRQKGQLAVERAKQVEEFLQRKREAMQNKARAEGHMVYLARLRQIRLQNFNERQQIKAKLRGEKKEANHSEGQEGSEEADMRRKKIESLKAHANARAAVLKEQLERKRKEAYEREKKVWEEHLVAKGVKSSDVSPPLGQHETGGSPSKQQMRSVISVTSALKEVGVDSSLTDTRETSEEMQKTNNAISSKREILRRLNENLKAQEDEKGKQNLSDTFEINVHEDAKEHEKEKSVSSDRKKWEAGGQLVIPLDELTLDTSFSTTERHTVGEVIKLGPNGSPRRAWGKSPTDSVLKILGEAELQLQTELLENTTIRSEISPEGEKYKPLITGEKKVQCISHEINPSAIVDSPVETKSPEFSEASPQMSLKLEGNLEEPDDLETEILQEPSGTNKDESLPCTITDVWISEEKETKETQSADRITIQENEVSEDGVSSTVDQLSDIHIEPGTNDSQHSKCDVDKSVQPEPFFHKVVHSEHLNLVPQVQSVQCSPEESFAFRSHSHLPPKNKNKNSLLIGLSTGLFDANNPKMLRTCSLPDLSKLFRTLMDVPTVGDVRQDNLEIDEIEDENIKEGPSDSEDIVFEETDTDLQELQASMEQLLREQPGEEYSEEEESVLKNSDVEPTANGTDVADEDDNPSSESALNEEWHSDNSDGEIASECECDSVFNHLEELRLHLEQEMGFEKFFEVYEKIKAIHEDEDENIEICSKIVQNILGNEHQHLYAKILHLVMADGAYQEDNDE
# [13] = target: T5, Serine/threonine-protein kinase Nek1 (Homo sapiens); conditions: at 1 µM
# [14] = target: T6, Serine/threonine-protein kinase Nek2 (Homo sapiens) (UniProt P51955); conditions: at 0.1 µM
# T6 sequence (whole entry): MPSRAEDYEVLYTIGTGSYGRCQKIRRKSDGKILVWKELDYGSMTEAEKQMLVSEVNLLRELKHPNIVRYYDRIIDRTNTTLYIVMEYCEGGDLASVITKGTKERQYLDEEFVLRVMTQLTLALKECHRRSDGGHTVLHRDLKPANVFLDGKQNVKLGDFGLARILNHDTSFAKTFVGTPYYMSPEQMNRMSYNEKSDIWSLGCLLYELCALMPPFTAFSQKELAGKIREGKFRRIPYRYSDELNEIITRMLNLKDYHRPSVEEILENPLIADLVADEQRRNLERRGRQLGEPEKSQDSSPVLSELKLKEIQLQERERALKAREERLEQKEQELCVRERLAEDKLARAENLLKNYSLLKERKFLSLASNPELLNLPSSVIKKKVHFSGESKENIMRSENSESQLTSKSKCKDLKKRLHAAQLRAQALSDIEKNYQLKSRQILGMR
# [15] = target: T6, Serine/threonine-protein kinase Nek2 (Homo sapiens); conditions: at 1 µM
# [16] = target: Serine/threonine-protein kinase Nek6 (Homo sapiens) (UniProt Q9HC98); conditions: at 0.1 µM
# [17] = target: Serine/threonine-protein kinase Nek6 (Homo sapiens) (UniProt Q9HC98); conditions: at 1 µM
# [18] = target: Serine/threonine-protein kinase Nek7 (Homo sapiens) (UniProt Q8TDX7); conditions: at 0.1 µM
# [19] = target: Serine/threonine-protein kinase Nek7 (Homo sapiens) (UniProt Q8TDX7); conditions: at 1 µM
# [20] = target: T7, Serine/threonine-protein kinase Nek9 (Homo sapiens) (UniProt Q8TD19); conditions: at 0.1 µM;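 note: reported value is the mean percent inhibition of NEK9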
# T7 sequence (whole entry): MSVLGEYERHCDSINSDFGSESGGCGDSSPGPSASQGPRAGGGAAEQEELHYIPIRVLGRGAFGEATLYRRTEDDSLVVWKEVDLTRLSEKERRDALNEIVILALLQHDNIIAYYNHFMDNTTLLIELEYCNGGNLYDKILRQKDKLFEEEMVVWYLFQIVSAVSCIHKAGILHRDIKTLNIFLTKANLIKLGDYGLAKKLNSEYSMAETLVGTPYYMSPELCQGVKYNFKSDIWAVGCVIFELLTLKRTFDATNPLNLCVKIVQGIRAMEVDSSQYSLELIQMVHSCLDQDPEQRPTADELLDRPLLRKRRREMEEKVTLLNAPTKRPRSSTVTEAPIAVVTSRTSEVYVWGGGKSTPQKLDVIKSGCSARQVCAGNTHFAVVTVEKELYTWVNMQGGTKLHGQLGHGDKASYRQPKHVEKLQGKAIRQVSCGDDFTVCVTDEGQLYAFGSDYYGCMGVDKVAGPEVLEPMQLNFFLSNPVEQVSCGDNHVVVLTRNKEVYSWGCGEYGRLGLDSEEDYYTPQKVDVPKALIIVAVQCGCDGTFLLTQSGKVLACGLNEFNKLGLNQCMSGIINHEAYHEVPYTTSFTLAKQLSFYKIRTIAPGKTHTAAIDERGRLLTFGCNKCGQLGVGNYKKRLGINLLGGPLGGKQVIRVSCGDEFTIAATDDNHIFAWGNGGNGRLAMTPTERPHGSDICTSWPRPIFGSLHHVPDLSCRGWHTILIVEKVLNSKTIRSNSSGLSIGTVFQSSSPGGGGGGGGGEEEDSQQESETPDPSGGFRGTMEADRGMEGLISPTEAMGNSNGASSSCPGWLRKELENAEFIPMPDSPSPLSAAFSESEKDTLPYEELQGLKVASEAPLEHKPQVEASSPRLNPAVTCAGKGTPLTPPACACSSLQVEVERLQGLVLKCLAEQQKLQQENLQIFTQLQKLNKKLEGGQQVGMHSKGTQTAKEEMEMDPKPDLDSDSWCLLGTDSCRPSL
# Chain of Sphingosine kinase 1 (Homo sapiens) (Q9NYA1 whole entry): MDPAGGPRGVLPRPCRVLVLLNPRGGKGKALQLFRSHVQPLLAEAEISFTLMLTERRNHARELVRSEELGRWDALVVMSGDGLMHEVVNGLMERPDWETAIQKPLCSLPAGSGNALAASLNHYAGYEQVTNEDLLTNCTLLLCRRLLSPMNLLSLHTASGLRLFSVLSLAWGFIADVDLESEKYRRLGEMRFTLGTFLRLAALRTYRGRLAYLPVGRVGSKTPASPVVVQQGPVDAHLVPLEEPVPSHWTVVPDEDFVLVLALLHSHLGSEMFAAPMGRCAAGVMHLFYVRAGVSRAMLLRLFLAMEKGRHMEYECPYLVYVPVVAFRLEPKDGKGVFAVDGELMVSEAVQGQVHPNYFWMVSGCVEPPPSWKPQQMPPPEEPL
# Chain of Serine/threonine-protein kinase Nek6 (Homo sapiens) (Q9HC98 whole entry): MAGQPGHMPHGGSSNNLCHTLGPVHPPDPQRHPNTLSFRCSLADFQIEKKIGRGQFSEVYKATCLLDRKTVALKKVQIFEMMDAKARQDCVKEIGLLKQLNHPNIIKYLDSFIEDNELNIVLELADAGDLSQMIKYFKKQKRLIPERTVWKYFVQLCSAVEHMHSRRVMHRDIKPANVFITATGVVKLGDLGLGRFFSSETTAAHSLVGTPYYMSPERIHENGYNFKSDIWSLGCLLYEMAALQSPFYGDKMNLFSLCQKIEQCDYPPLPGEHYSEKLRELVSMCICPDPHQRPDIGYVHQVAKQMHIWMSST
# Chain of Casein kinase II subunit alpha (Homo sapiens) (P68400 whole entry, looked up): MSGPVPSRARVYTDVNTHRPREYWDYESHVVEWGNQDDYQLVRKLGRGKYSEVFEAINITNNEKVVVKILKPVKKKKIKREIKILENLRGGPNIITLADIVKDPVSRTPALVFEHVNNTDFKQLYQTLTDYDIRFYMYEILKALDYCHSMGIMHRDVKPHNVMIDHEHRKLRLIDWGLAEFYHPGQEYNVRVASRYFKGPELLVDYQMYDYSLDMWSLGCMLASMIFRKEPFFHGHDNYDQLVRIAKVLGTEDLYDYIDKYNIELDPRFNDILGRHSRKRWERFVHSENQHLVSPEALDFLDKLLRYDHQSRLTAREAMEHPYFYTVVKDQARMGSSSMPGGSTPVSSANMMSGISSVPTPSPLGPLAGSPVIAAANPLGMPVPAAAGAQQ
# Chain of Serine/threonine-protein kinase Nek7 (Homo sapiens) (Q8TDX7 whole entry, looked up): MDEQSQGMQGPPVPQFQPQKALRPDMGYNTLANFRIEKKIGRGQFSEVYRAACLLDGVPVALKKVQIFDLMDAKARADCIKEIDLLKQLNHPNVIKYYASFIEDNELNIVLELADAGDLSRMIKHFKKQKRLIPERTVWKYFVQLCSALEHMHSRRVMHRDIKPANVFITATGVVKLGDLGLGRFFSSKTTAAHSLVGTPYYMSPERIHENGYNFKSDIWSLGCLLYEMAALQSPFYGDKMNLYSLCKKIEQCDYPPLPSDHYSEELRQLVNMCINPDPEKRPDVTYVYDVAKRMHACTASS
Compound,inhibition [1],inhibition [2],inhibition [3],inhibition [4],inhibition [5],inhibition [6],inhibition [7],inhibition [8],inhibition [9],inhibition [10],inhibition [11],inhibition [12],inhibition [13],inhibition [14],inhibition [15],inhibition [16],inhibition [17],inhibition [18],inhibition [19],inhibition [20]
CCn1c(-c2nonc2N)nc2ccc(F)cc21,0.48%,3.46%,-5.33%,4.71%,8.79%,4%,6.96%,7.24%,8.68%,8.59%,11%,3.29%,4.51%,6.07%,7.52%,5.03%,5.4%,5.72%,3.91%,5.14%
CN(C)CCCn1c(-c2nonc2N)nc2cnccc21,-0.88%,0.92%,0.09%,1.4%,-1.56%,5.57%,4.33%,6.47%,4.26%,4.73%,4.6%,2.29%,2.28%,5.09%,5.23%,0.8%,5.07%,6.28%,1.98%,8.39%
NS(=O)(=O)c1ccc(NC=C2C(=O)Nc3ccc4ncsc4c32)cc1,3.96%,1.68%,2.35%,15.7%,46.4%,13.6%,23.5%,10.6%,19.2%,19.3%,65.4%,3.02%,6.96%,5.94%,8.12%,1.57%,7.78%,7.6%,13.9%,9.07%
